A selection: hits, their analogues and other compounds. The true share with any hit is near 0.54%.
PvdQ acylase = blocks Pseudomonas aeruginosa PvdQ acylase activity; hit rate 0.063% among 340,000; purified PvdQ acylase, fluorescence plate reader; inhibition, % at 10 µM; in the data active = inhibition above about 30%, passing the limit was not always enough
Rtt109 HAT inh = C. albicans Rtt109 histone acetyltransferase inhibition. Q5AAJ8. purified Rtt109/Vps75, ThioGlo CoA-SH fluorescence, 4 h. inhibition, % at 34.9 µM. hit rate 0.16% among 330,000. AID 540336;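 active = inhibition of at least 50% in every replicate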
PDI inh = blocks human protein disulfide isomerase activity | P07237 | PDI insulin aggregation turbidity, A650, 90 min | inhibition, % at 10 µM | hit rate 0.052% among 350,000 | AID 588391;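 active = mean inhibition across replicates of 30% or more, whatever share of single replicates reach that level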
ERp5 inh = inhibitors of human ERp5; Q15084; ERp5 insulin aggregation, absorbance 650 nm, 90 min; inhibition, % at 9.99 µM; hit rate 0.05% among 350,000; AID 651711;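 active = mean replicate inhibition above about 25%, with every replicate also reaching it, limit read from the data, passing the limit was not always enough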
Target sequence (Q15084 whole entry, looked up): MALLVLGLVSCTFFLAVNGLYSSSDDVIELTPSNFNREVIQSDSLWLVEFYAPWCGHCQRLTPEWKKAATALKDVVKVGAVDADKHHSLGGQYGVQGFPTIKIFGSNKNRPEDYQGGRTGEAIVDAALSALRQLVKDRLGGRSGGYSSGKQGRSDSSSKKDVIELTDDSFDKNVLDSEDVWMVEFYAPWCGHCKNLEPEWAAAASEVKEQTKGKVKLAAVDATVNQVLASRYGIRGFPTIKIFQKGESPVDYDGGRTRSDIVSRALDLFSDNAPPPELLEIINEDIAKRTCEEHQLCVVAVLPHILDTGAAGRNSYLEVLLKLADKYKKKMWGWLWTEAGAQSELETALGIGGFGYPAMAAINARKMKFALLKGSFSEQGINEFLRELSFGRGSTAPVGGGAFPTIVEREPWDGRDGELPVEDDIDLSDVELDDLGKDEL
Efflux pump inh = antifungal efflux pump inhibition, Nile Red retention. S. cerevisiae Candida pump triplex. inhibition, % at 10 µM. hit rate 0.44% among 330,000. AID 485275;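 active = plate passing quality check with inhibition over a set limit, or well fluorescence over plate mean plus 4 SD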;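 also: Nile Red retained in pooled yeast measured as flow cytometry median fluorescence; higher means more Nile Red kept so more efflux inhibition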
A number is an active result; – = inactive; · = no result shown.

SMILES	PvdQ acylase	Rtt109 HAT inh	PDI inh	ERp5 inh	Efflux pump inh
CS(=O)(=O)C1=NN2C(=N)/C(=C\c3ccc(OC(=O)c4ccco4)cc3)C(=O)N=C2S1	–	57	–	–	–
CN(C)c1ccc(/C=C/c2ccc3ccccc3n2)cc1	–	–	–	–	–
C[C@@H]1CN([C@H](C)CO)C(=O)c2cccc(NC(=O)Nc3ccc4c(c3)OCO4)c2O[C@H]1CN(C)Cc1ccc(Oc2ccccc2)cc1	·	·	·	32	·
Cc1ccc(S(=O)(=O)N2CCC(C(=O)Nc3ccc(C(C)C)cc3)CC2)cc1	–	–	–	–	–
COc1ccc2c(c1)[C@H]1[C@H](CO2)[C@H](c2ccccc2)[C@]2(C)C(=O)Nc3cc(Cl)ccc3C(=O)N12	–	–	–	·	–
O=S1(=O)CC=C(CSc2nc3ccccc3[nH]2)C1	–	–	–	·	–
COc1ccccc1NC(=O)N[C@H]1CC[C@H](CCNS(=O)(=O)c2ccc(C)cc2)O[C@@H]1CO	·	·	·	–	·
CCC(=O)Nc1ccc2c(c1)C(=O)N(C)[C@H]1CC[C@H](CC(=O)NCC3CC3)O[C@H]1CO2	·	·	·	60	·
O=C(C[C@@H]1CC[C@@H](NS(=O)(=O)c2ccc(F)cc2)[C@@H](CO)O1)NC1CCCCC1	·	·	·	–	·
COc1ccc(NC(=S)Nc2ccc3nsnc3c2)cc1	–	54	–	·	–
O=C(NCc1ccccn1)C(=O)NCC(c1ccco1)N1CCN(c2ccc(F)cc2)CC1 (stereo not given)	–	–	–	–	–
CN(C)CC(=O)N1CC(=O)N2[C@H](CO)[C@@H](c3ccc(-c4ccc(C#N)cc4)cc3)[C@H]2C1	·	·	·	–	·
C[C@@H]1CN([C@H](C)CO)C(=O)c2cccc(NC(=O)Nc3cccc4ccccc34)c2O[C@@H]1CN(C)C(=O)Nc1ccc(C(F)(F)F)cc1	·	·	·	42	·
CCCCCCCCCCCCCCCC[n+]1cccc2ccccc21	–	–	–	–	1.1
CC=Cc1ccc2n(c1=O)C[C@H]1[C@H](CO)[C@@H](C(=O)NC3CCCC3)N(CCC)[C@@H]21 (mixture of isomers)	·	·	·	–	·
C[C@H]1CN([C@@H](C)CO)C(=O)c2cccc(NC(=O)Nc3cccc4ccccc34)c2O[C@@H]1CN(C)C(=O)Nc1ccc(C(F)(F)F)cc1	·	·	·	79	·
S=C(NCc1ccc2c(c1)OCO2)Nc1ccc2nsnc2c1	41	–	–	–	–
O=C(c1ccc(F)cc1F)N1CCCC(c2nc(-c3ccc(F)cc3)no2)C1 (stereo not given)	–	–	–	–	–
CCOC(=O)c1ccccc1NS(=O)(=O)c1ccccc1	–	–	–	·	–
C[C@H](CO)N1C[C@H](C)[C@H](CN(C)C(=O)CCC(F)(F)F)OCCCC[C@H](C)Oc2ccc(NS(=O)(=O)c3ccc(Cl)cc3)cc2C1=O	·	·	·	81	·
C=C(NC(=O)C(=C)NC(=O)c1csc(C2=NC3c4csc(n4)C4NC(=O)c5csc(n5)C([C@@](C)(O)C(C)O)NC(=O)C5CSC(=N5)/C(=C\C)NC(=O)C(C(C)O)NC(=O)c5csc(n5)[C@]3(CC2)NC(=O)C(C)NC(=O)C(=C)NC(=O)C(C)NC(=O)C(C(C)CC)NC2C=Cc3c(C(C)O)cc(nc3C2O)C(=O)OC4C)n1)C(N)=O (stereo not given in full)	·	·	·	·	1.1
CC1Cc2ccccc2N1C(=O)c1ccc(N2CCCCC2)c([N+](=O)[O-])c1 (stereo not given)	–	–	–	–	–
O=C(Nc1ccccc1N1CCCCC1)c1cc(S(=O)(=O)N2CCOCC2)ccc1Cl	–	–	–	–	–
CCCNC(=O)[C@H]1[C@H](CO)[C@H]2Cn3c(ccc(/C=C/c4ccccc4)c3=O)[C@@H]1N2C(C)=O	·	·	·	71	·
O=C(NC1CCCC1)C(c1ccc(F)cc1)N(C(=O)c1csnn1)c1ccccc1 (stereo not given)	–	52	–	–	–
C[C@]12CC[C@@H]3c4ccc(O)cc4C(=O)C[C@H]3[C@@H]1CC[C@@H]2O	–	–	39	–	–
O=C(NCc1ccncc1)C(=O)NCC(c1ccco1)N1CCN(c2ccc(F)cc2)CC1 (stereo not given)	–	53	–	·	–
COC(=O)c1cc2c(ccn2-c2ccc(F)cc2)n1CC(=O)C(C)(C)C	–	54	–	–	–

Assay outcomes deposited in PubChem BioAssay by several laboratories.
